# Screening data: PubChem, National Center for Advancing Translational Sciences (NCATS)
# SMN2 splice enh: enhancers of SMN2 splice variant expression. HEK293 SMN2-luciferase splicing reporter, luminescence, 30-36 h. Potency, µM (top dose mostly 46.1 µM), inactives show at the highest dose activity change, positive = activation, hits mostly activators. actives 2.8% (n = 210,000). AID 1458; further: % of control where 0% means no effect; nearly all actives have a fitted effect of over 55% in size
#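 HEK293 cells carry an SMN2 […]–luciferase reporter in which exon 7 inclusion puts luciferase in frame. Cells were plated 10-12 h before compound addition, then incubated 30-36 h at 37C. ONE-Glo luminescence was read; sodium butyrate at 4.5 mM final served as control.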
# NPC1 prom act: NPC1 promoter activation. Huh7 NPC1 promoter luciferase reporter, 24 h. Potency, µM (top dose mostly 9.22 µM), without a hit: at the top dose activation, usual class: activators. actives 2.4% (n = 320,000); further: % of control where 0% means no effect; nearly all actives have a fitted effect of over 60% in size
#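 Huh7 reporter cells (NPC1 promoter driving luciferase) are dosed with compound for 24 h at 37 °C, 5% CO2; luciferase detection reagent is then added and luminescence measured after 10 min at ambient temperature.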
# ELG1 repair inh: inhibitors of ELG1-dependent DNA repair in HEK293T cells | actives 2.3% (n = 330,000) | HEK293T ELG1-luciferase reporter, luminescence, 16 h; DNA damage induced by 5-fluorouridine | Potency, µM (highest dose often 46.1 µM), without a hit: at the top dose activity change, negative = inhibition, actives largely listed as inhibitors; further: on the % scale 0 is the no-effect control and ±100 the full control effect; nearly all actives have a fitted effect of over 55% in size
#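 In this reporter screen, reduction of luminescence relative to DMSO vehicle indicated activity. Compounds and 5-fluorouridine were added together to 2,000 cells per well, incubated for 16 hr at 37 °C, then developed with ONE-Glo.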
# FLuc modulator: inhibits or activates purified firefly luciferase, miR-21 counter-screen; actives 6.9% (n = 360,000); purified FLuc, Km substrates, luminescence inhibition; Potency, µM (titrated, usually from 57.5 µM), without a hit: top-dose activity change, negative = inhibition, most hits filed as inhibitors; AID 588342;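 further: plate controls were vehicle for no effect and reference inhibitor for full effect; nearly all actives have a fitted effect of over 55% in size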
# Target sequence (P08659 whole entry, looked up): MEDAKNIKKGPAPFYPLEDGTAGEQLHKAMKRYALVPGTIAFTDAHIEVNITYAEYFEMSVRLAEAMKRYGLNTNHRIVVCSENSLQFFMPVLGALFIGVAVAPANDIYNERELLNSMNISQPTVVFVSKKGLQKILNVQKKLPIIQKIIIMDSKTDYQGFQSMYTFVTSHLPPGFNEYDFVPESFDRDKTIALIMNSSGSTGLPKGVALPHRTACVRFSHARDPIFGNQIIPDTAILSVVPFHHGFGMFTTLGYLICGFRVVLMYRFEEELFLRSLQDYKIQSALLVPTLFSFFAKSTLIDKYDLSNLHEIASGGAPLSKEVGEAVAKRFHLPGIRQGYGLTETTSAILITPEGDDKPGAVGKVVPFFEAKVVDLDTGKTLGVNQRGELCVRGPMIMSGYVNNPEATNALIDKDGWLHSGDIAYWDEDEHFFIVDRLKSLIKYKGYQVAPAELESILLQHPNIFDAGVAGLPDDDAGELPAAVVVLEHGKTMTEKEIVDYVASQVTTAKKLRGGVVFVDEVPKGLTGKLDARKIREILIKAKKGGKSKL
#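 Purified P. pyralis luciferase, 10 nM final, with Km-level 10 uM D-luciferin and 10 uM ATP in 50 mM Tris acetate pH 7.5, 10 mM Mg acetate, 0.01% Tween-20, 0.05% BSA; 6-point qHTS titration about 60 µM downward; luminescence read.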
# ELG1 genotoxic: induces genotoxicity in HEK293T cells with luciferase-tagged ELG1 | AID 504466 | Potency, µM (titrated, usually from 46 µM), inactives show at the highest dose activity change, positive = activation, actives largely listed as activators | HEK293T ELG1-luciferase reporter, luminescence, 16 h | actives 1.3% (n = 330,000); further: % of control where 0% means no effect; nearly all actives have a fitted effect of over 60% in size
#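 Genotoxicity was scored as increased ELG1-luciferase reporter signal, measured by ONE-Glo luminescence (30 min, room temperature). Compound or vehicle exposure of the HEK293T reporter cells lasted 16 hr at 37°C.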
# Rab9 promoter act: Rab9 promoter activation | Huh7 Rab9 promoter-luciferase reporter, luminescence, 24 h | Potency, µM (titrated, usually from 9.22 µM), for inactives: top-dose activation, negative = inhibition, actives largely listed as activators | actives 2.8% (n = 320,000) | AID 485297; further: % of control where 0% means no effect; nearly all actives have a fitted effect of over 60% in size
#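 Promoter activation is measured as luciferase luminescence in Huh7 cells stably transfected with a Rab9 promoter–luciferase construct, following 24 h compound exposure at 37 °C and 10 min reagent incubation at ambient temperature.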
# * = called active by the depositor; ? = inconclusive; . = no result given; [ ] = remark or other dose. Rows were chosen to be rich in hits. Some 9.4% of all compounds tested hit in one or more screens of this group. The call rests on the fitted dose curve; in most records, active means well fitted curve in the direction sought with a large enough effect; inconclusive means small, poorly fitted or top-dose-only effect, or another doubt; inactive means no such curve, though single readings can be large; an effect the other way counts as inactive or inconclusive. Potency means the concentration at half of the fitted maximal effect.
SMILES,SMN2 splice enh,NPC1 prom act,ELG1 repair inh,FLuc modulator,ELG1 genotoxic,Rab9 promoter act
COc1ccc(NC(=O)CSc2nnc(NC(=O)c3ccc(S(=O)(=O)N4CCOCC4)cc3)s2)cc1,?,13.3%,?,2.69µM*,?,8.2%
Cc1cc(=O)n(Cc2cccc(Cl)c2)c2c1c(C)nn2C,.,.,.,-13.0%,.,.
Cc1cccc(NC(=O)N2CCC3(CC2)Oc2ccccc2C(=O)N3Cc2ccccc2F)c1C,-2.7%,.,.,0.7%,.,.
Brc1ccc2nc(N3CCN(c4ccccc4)CC3)sc2c1,3.16µM*,1.78µM*,?,?,2.31µM*,1µM*
Cc1nc(N2CCC(C)CC2)c2oc3ccccc3c2n1,-42.8%,-3.8%,20.6µM*,-3.5%,-4.5%,-14.0%
CN1CCN(C(=O)/C(C#N)=C/c2ccc(F)cc2)CC1,7.2%,-16.2%,12.0%,5.1%,10.9%,-3.1%
COC(=O)c1sc2nc3c(cc2c1N)COC(C)(C)C3,8.9%,2.82µM*,?,10.7µM*,8.2µM*,3.55µM*
O=C(Nc1ccccc1)Nc1ccc(Oc2cccnc2)nc1,.,27.1%,?,13.5µM*,5.5%,24.9%
O=C(COc1cccc(NC(=O)c2cccc([N+](=O)[O-])c2)c1)c1ccc(F)cc1,-69.7%,-2.3%,?,?,-13.8%,-0.3%
O=C(COc1ccccc1Br)NCc1ccco1,4.1%,1.0%,?,?,8.4%,3.2%
c1ccc2sc(SSc3nc4ccccc4s3)nc2c1,0.8%,.,.,.,.,.
O=c1c2ccccc2c(C=NC2CCN(Cc3ccccc3)CC2)c(O)n1Cc1ccc2c(c1)OCO2,2.8%,-7.5%,6.51µM*,-0.6%,-1.5%,-0.3%
CN(C)c1ccc(N=Nc2ccccc2C(=O)OCC(=O)NC2CCCC2)cc1,.,11.0%,?,2.69µM*,1.5%,25.1%
CCN(CC)C(=O)c1sc2c(c1C)c(=O)n(-c1ccc(Cl)c(Cl)c1)c(=O)n2Cc1cc(=O)n2ccccc2n1,.,.,.,3.2%,.,.
COc1cc2c(cc1OC)C(COc1ccccc1OC)N(C(=O)COc1ccc(Cl)cc1)CC2 (stereo not drawn),.,.,.,-2.4%,.,.
CSc1ccc(CCNC(=O)c2c(C)nn(-c3ccc(F)cc3)c2-n2cccc2)cc1,.,.,.,0.4%,.,.
Cc1cccc(-c2nc(CSc3nncn4c3cc3oc(C)cc34)c(C)o2)c1,.,.,.,0.1%,.,.
COc1ccc(OC)c(-c2csc(NC(=O)Cc3ccccc3OC)n2)c1,.,0.0%,-8.7%,9.53µM*,5.7%,-0.3%
COc1cc(OC)cc(-c2nnc(SCc3cccnc3)o2)c1,-2.8%,-8.0%,3.6%,-16.9%,3.1%,8.6%
CCn1ccc2cc(S(=O)(=O)N3CCCN(C(=O)Nc4ccc(C)c(F)c4)CC3)ccc21,.,.,.,-14.2%,.,.
Nc1ccc(-c2cc(-c3cccc(N)c3)nc(-c3ccccc3)n2)cc1,-8.9%,-1.5%,?,-0.5%,-2.4%,-7.1%
C/C(=N/OCc1ccc(Br)cc1)c1ccccn1,14.1µM*,3.98µM*,?,3.01µM*,4.61µM*,2.51µM*
CN1CCN(c2ncc3nc(-c4cccs4)c(=O)n(C[C@H]4CCCO4)c3n2)CC1,-11.9%,.,.,.,.,.
COc1ccc(NC(=O)c2ccco2)cc1NC(=O)c1c(OC)cccc1OC,2.8%,-0.4%,?,15.1µM*,1.2%,5.1%
O=C(CSc1nnc(SCc2cccc3ccccc23)s1)Nc1ccc(C(=O)O)cc1,18.1%,-0.9%,2.2%,8.49µM*,1.9%,-9.0%
CC1(C)S[C@@H]2[C@H](C(=O)O)N=C(Cc3ccccc3)N2[C@H]1C(=O)O,-15.5%[9.22 µM],.,.,.,.,.
O=C(Cc1ccc(Cl)cc1)NCC(c1cccs1)S(=O)(=O)c1ccccc1 (stereo not drawn),.,.,.,-9.8%,.,.
CC(C)(C)c1cc(-c2ccccc2)no1,.,-0.7%,?,?,-1.0%,-6.5%
O=C1c2ccccc2CCCC12N=NCC2c1cccc2ccccc12 (stereo not drawn),-29.1%,-5.1%,-12.0%,-0.7%,-6.2%,1.1%
